# In the supplement of paper PMC8728848:
# About 410 targets per protein were measured; listed, in parts, are those with the strongest signals and a random draw of the rest.
# Experiments:
# Experiment in all cases: glycan array binding signal (z-score within array); higher = stronger binding
# Conditions in all cases: glycan notation: IUPAC condensed, linker removed
# [1] = molecular target: Fuc(a1-2)[Gal(a1-3)]Gal(b1-4)GlcNAc(b1-2)Man(a1-3)[Fuc(a1-2)[Gal(a1-3)]Gal(b1-4)GlcNAc(b1-2)Man(a1-6)]Man(b1-4)GlcNAc(b1-4)GlcNAc
# Method in brief: (§1)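 Negative Z-scores can be read as non-binding. The Z-score is calculated within each array and then averaged across arrays of one protein sequence at different concentrations or buffers and across linkers. Arrays, 3228 in all, were curated from the Consortium for Functional Glycomics database and kept only where the protein sequence was available.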
# [2] = molecular target: Fuc(a1-2)[Gal(a1-3)]Gal(b1-4)[Fuc(a1-3)]Glc
# Method in brief: as §1
# [3] = molecular target: Fuc(a1-2)[GalNAc(a1-3)]Gal(b1-4)[Fuc(a1-3)]GlcNAc(b1-3)GalNAc
# Method in brief: as §1
# Fuc(a1-3)GlcNAc = molecular target: Fuc(a1-3)GlcNAc
# Method in brief: as §1
# [4] = molecular target: Gal(b1-3)GlcNAc(b1-3)Gal(b1-4)GlcNAc(b1-6)[Gal(b1-3)GlcNAc(b1-3)]Gal(b1-4)Glc
# Method in brief: as §1
# [5] = molecular target: Gal(b1-4)GlcNAc(b1-2)[Gal(b1-4)GlcNAc(b1-4)]Man(a1-3)[Gal(b1-4)GlcNAc(b1-2)[Gal(b1-4)GlcNAc(b1-6)]Man(a1-6)]Man(b1-4)GlcNAc(b1-4)GlcNAc
# Method in brief: as §1
# [6] = molecular target: Gal(b1-4)GlcNAc(b1-3)[Gal(b1-4)GlcNAc(b1-6)]GalNAc
# Method in brief: as §1
# [7] = molecular target: Gal(b1-4)GlcNAc(b1-3)[GlcNAc(b1-6)]Gal(b1-4)GlcNAc
# Method in brief: as §1
# GalNAc(b1-3)GalNAc = molecular target: GalNAc(b1-3)GalNAc
# Method in brief: as §1
# [8] = molecular target: GlcNAc(a1-4)Gal(b1-4)GlcNAc(b1-3)Gal(b1-4)GlcNAc
# Method in brief: as §1
# [9] = molecular target: GlcNAc(b1-2)[GlcNAc(b1-4)]Man(a1-3)[GlcNAc(b1-2)Man(a1-6)]Man(b1-4)GlcNAc(b1-4)GlcNAc
# Method in brief: as §1
# [10] = molecular target: GlcNAc(b1-2)[GlcNAc(b1-6)]Man(a1-6)[GlcNAc(b1-2)Man(a1-3)]Man(b1-4)GlcNAc(b1-4)GlcNAc
# Method in brief: as §1
# GlcNAc(b1-4)GlcNAc = molecular target: GlcNAc(b1-4)GlcNAc
# Method in brief: as §1
# [11] = molecular target: GlcNAc(b1-4)GlcNAc(b1-4)GlcNAc(b1-4)GlcNAc(b1-4)GlcNAc(b1-4)GlcNAc
# Method in brief: as §1
# [12] = molecular target: GlcNAc(b1-6)Gal(b1-4)GlcNAc
# Method in brief: as §1
# [13] = molecular target: GlcNAc6S(b1-3)Gal(b1-4)GlcNAc
# Method in brief: as §1
# Kdn(a2-3)Gal(b1-4)Glc = molecular target: Kdn(a2-3)Gal(b1-4)Glc
# Method in brief: as §1
# [14] = molecular target: Man(a1-2)Man(a1-2)Man(a1-3)Man
# Method in brief: as §1
# [15] = molecular target: Man(a1-2)Man(a1-2)Man(a1-6)[Man(a1-3)]Man
# Method in brief: as §1
# [16] = molecular target: Man(a1-2)Man(a1-3)[Man(a1-2)Man(a1-6)]Man(a1-6)[Man(a1-2)Man(a1-2)Man(a1-3)]Man
# Method in brief: as §1
# [17] = molecular target: Man(a1-2)Man(a1-3)[Man(a1-2)Man(a1-6)]Man(a1-6)[Man(a1-2)Man(a1-2)Man(a1-3)]Man(b1-4)GlcNAc(b1-4)GlcNAc
# Method in brief: as §1
# [18] = molecular target: Man(a1-2)Man(a1-3)[Man(a1-6)]Man(a1-6)[Man(a1-2)Man(a1-3)]Man(b1-4)GlcNAc(b1-4)GlcNAc
# Method in brief: as §1
# [19] = molecular target: Man(a1-2)Man(a1-6)[Man(a1-3)]Man(a1-6)[Man(a1-2)Man(a1-2)Man(a1-3)]Man
# Method in brief: as §1
# [20] = molecular target: Man(a1-2)Man(a1-6)[Man(a1-3)]Man(a1-6)[Man(a1-2)Man(a1-2)Man(a1-3)]Man(b1-4)GlcNAc(b1-4)GlcNAc
# Method in brief: as §1
# Man(a1-3)[Man(a1-6)]Man = molecular target: Man(a1-3)[Man(a1-6)]Man
# Method in brief: as §1
# [21] = molecular target: Man(a1-3)[Man(a1-6)]Man(a1-6)[Man(a1-2)Man(a1-3)]Man(b1-4)GlcNAc(b1-4)GlcNAc
# Method in brief: as §1
# [22] = molecular target: Neu5Ac(a2-3)Gal(b1-3)GlcNAc6S
# Method in brief: as §1
# [23] = molecular target: Neu5Ac(a2-3)Gal(b1-4)GlcNAc(b1-3)Gal(b1-4)GlcNAc
# Method in brief: as §1
# [24] = molecular target: Neu5Ac(a2-3)Gal(b1-4)[Fuc(a1-3)]GlcNAc
# Method in brief: as §1
# Neu5Ac(a2-3)GalNAc = molecular target: Neu5Ac(a2-3)GalNAc
# Method in brief: as §1
# [25] = molecular target: Neu5Ac(a2-3)[GalNAc(b1-4)]Gal(b1-4)Glc
# Method in brief: as §1
# [26] = molecular target: Neu5Ac(a2-6)Gal(b1-4)GlcNAc(b1-3)Gal(b1-3)GlcNAc
# Method in brief: as §1
# [27] = molecular target: Neu5Ac(a2-6)Gal(b1-4)GlcNAc(b1-3)Gal(b1-4)GlcNAc
# Method in brief: as §1
# [28] = molecular target: Neu5Ac(a2-6)Gal(b1-4)GlcNAc(b1-3)Gal(b1-4)[Fuc(a1-3)]GlcNAc(b1-3)Gal(b1-4)[Fuc(a1-3)]GlcNAc
# Method in brief: as §1
# [29] = molecular target: Neu5Ac(a2-8)Neu5Ac(a2-3)[Gal(b1-3)GalNAc(b1-4)]Gal(b1-4)Glc
# Method in brief: as §1
# [30] = molecular target: Neu5Ac(a2-8)Neu5Ac(a2-8)Neu5Ac(a2-3)[GalNAc(b1-4)]Gal(b1-4)Glc
# Method in brief: as §1
# Neu5Gc(a2-6)GalNAc = molecular target: Neu5Gc(a2-6)GalNAc
# Method in brief: as §1
# [31] = molecular target: Neu5Gc(b2-6)Gal(b1-4)GlcNAc
# Method in brief: as §1
# [32] = molecular target: Fuc(a1-2)[Gal(a1-3)]Gal(b1-4)GlcNAc
# Method in brief: as §1
# Gal(a1-4)Gal(b1-4)GlcNAc = molecular target: Gal(a1-4)Gal(b1-4)GlcNAc
# Method in brief: as §1
# [33] = molecular target: Gal(b1-3)GalNAc(b1-4)Gal(b1-4)Glc
# Method in brief: as §1
# [34] = molecular target: Gal(b1-3)[Neu5Ac(a2-6)]GalNAc
# Method in brief: as §1
# [35] = molecular target: Gal(b1-4)GlcNAc(b1-3)Gal(b1-4)GlcNAc
# Method in brief: as §1
# Gal3S(b1-4)GlcNAc = molecular target: Gal3S(b1-4)GlcNAc
# Method in brief: as §1
# GalNAc(a1-3)Gal = molecular target: GalNAc(a1-3)Gal
# Method in brief: as §1
# GlcNAc(b1-3)Gal = molecular target: GlcNAc(b1-3)Gal
# Method in brief: as §1
# Kdn(a2-3)Gal(b1-4)GlcNAc = molecular target: Kdn(a2-3)Gal(b1-4)GlcNAc
# Method in brief: as §1
# [36] = molecular target: Man(a1-2)Man(a1-3)[Man(a1-2)Man(a1-6)]Man(a1-6)[Man(a1-3)[Man(a1-6)]Man(a1-6)]Man(b1-4)GlcNAc(b1-4)GlcNAc
# Method in brief: as §1
# [37] = molecular target: Neu5Ac(a2-3)Gal(b1-3)[Neu5Ac(a2-3)Gal(b1-4)]GlcNAc
# Method in brief: as §1
# Neu5Ac(a2-8)Neu5Ac = molecular target: Neu5Ac(a2-8)Neu5Ac
# Method in brief: as §1
# [38] = molecular target: Neu5Ac(a2-8)Neu5Ac(a2-3)[GalNAc(b1-4)]Gal(b1-4)Glc
# Method in brief: as §1
# [39] = molecular target: Neu5Gc(a2-3)Gal(b1-3)GlcNAc
# Method in brief: as §1
binder,measurement,setting,value
"CVN (Nostoc ellipsosporum), P81180 (protein) LGKFSQTCYNSAIQGSVLTSTCERTNGGYNTSSIDLNSVIENVDGSLKWQPSNFIETCRNTQLAGSSELAAECKTRAQQFVSTKINLDDHIANIDGTLKYE",glycan array binding signal (z-score),[1],0.048
same,glycan array binding signal (z-score),[2],-0.107
same,glycan array binding signal (z-score),[3],0.522
same,glycan array binding signal (z-score),Fuc(a1-3)GlcNAc,-0.306
same,glycan array binding signal (z-score),[4],-0.301
same,glycan array binding signal (z-score),[5],5.21
same,glycan array binding signal (z-score),[6],-0.095
same,glycan array binding signal (z-score),[7],-0.306
same,glycan array binding signal (z-score),GalNAc(b1-3)GalNAc,-0.306
same,glycan array binding signal (z-score),[8],-0.203
same,glycan array binding signal (z-score),[9],0.024
same,glycan array binding signal (z-score),[10],-0.3
same,glycan array binding signal (z-score),GlcNAc(b1-4)GlcNAc,-0.301
same,glycan array binding signal (z-score),[11],-0.306
same,glycan array binding signal (z-score),[12],-0.302
same,glycan array binding signal (z-score),[13],-0.222
same,glycan array binding signal (z-score),Kdn(a2-3)Gal(b1-4)Glc,-0.296
same,glycan array binding signal (z-score),[14],5.16
same,glycan array binding signal (z-score),[15],5.83
same,glycan array binding signal (z-score),[16],7.15
same,glycan array binding signal (z-score),[17],5.21
same,glycan array binding signal (z-score),[18],5.58
same,glycan array binding signal (z-score),[19],7.23
same,glycan array binding signal (z-score),[20],6.39
same,glycan array binding signal (z-score),Man(a1-3)[Man(a1-6)]Man,-0.299
same,glycan array binding signal (z-score),[21],4.22
same,glycan array binding signal (z-score),[22],-0.304
same,glycan array binding signal (z-score),[23],-0.3
same,glycan array binding signal (z-score),[24],-0.268
same,glycan array binding signal (z-score),Neu5Ac(a2-3)GalNAc,-0.303
same,glycan array binding signal (z-score),[25],-0.305
same,glycan array binding signal (z-score),[26],-0.302
same,glycan array binding signal (z-score),[27],-0.284
same,glycan array binding signal (z-score),[28],0.537
same,glycan array binding signal (z-score),[29],-0.246
same,glycan array binding signal (z-score),[30],-0.237
same,glycan array binding signal (z-score),Neu5Gc(a2-6)GalNAc,-0.308
same,glycan array binding signal (z-score),[31],-0.306
"IRP60A (Homo sapiens), Q9UGN4 (protein) MWLPWALLLLWVPGCFALSKCRTVAGPVGGSLSVQCPYEKEHRTLNKYWCRPPQIFLCDKIVETKGSAGKRNGRVSIRDSPANLSFTVTLENLTEEDAGTYWCGVDTPWLRDFHDPVVEVEVSVFPASTSMTPASITAAKTSTITTAFPPVSSTTLFAVGATHSASIQEETEEVVNSQLPLLLSLLALLLLLLVGASLLAWRMFQKWIKAGDHSELSQNPKQAATQSELHYANLELLMWPLQEKPAPPREVEVEYSTVASPREELHYASVVFDSNTNRIAAQRPREEEPDSDYSVIRKT",glycan array binding signal (z-score),[32],-0.266
same,glycan array binding signal (z-score),Gal(a1-4)Gal(b1-4)GlcNAc,-0.116
same,glycan array binding signal (z-score),[33],-0.487
same,glycan array binding signal (z-score),[34],-0.296
same,glycan array binding signal (z-score),[35],-0.308
same,glycan array binding signal (z-score),Gal3S(b1-4)GlcNAc,0.268
same,glycan array binding signal (z-score),GalNAc(a1-3)Gal,6.44
same,glycan array binding signal (z-score),GalNAc(b1-3)GalNAc,0.467
same,glycan array binding signal (z-score),GlcNAc(b1-3)Gal,-0.069
same,glycan array binding signal (z-score),Kdn(a2-3)Gal(b1-4)GlcNAc,-0.156
same,glycan array binding signal (z-score),[36],-0.396
same,glycan array binding signal (z-score),[20],-0.395
same,glycan array binding signal (z-score),Man(a1-3)[Man(a1-6)]Man,8.07
same,glycan array binding signal (z-score),[37],-0.378
same,glycan array binding signal (z-score),Neu5Ac(a2-8)Neu5Ac,5.86
same,glycan array binding signal (z-score),[38],-0.404
same,glycan array binding signal (z-score),[39],-0.502
